Laboratory results taken from the supplement of paper PMC6555819.

How the values were obtained:
Assay in all cases: PBM binding z-score (relative to random genomic background probes); higher = stronger binding; sequences stand for … in GC…GCGATTGACAGCGTAGAATGAAGG
[1] = system: FXR:RXRa (NR concentration 270 nM, RXRa partner concentration 90 nM)
In short: (§1)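 Random background probes are the reference for binding z-scores. These scores derive from regression-normalized fluorescence on custom Agilent 4×180K protein-binding microarrays incubated 1 h with ligand-free nuclear receptor dimers. Binding was detected with antibodies against each partner (one per run).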

[2] = system: LXRa:RXRa (NR concentration 270 nM, RXRa partner concentration 90 nM)
In short: as §1

[3] = system: LXRa homodimer (NR concentration 270 nM)
In short: as §1

[4] = system: LXRb:RXRa (NR concentration 270 nM, RXRa partner concentration 90 nM)
In short: as §1

[5] = system: LXRb homodimer (NR concentration 270 nM)
In short: as §1

[6] = system: PPARa:RXRa (NR concentration 270 nM, RXRa partner concentration 90 nM)
In short: as §1

[7] = system: PPARg:RXRa (NR concentration 180 nM, RXRa partner concentration 90 nM)
In short: as §1

[8] = system: PPARg:RXRa 270nM:90nM, anti-RXR (NR concentration 270 nM, RXRa partner concentration 90 nM)
In short: as §1

[9] = system: PPARg:RXRa 30nM:10nM, anti-RXR (NR concentration 30 nM, RXRa partner concentration 10 nM)
In short: as §1

[10] = system: PPARg:RXRa 90nM:30nM, anti-RXR (NR concentration 90 nM, RXRa partner concentration 30 nM)
In short: as §1

| Sequence | PBM binding z-score [1] | PBM binding z-score [2] | PBM binding z-score [3] | PBM binding z-score [4] | PBM binding z-score [5] | PBM binding z-score [6] | PBM binding z-score [7] | PBM binding z-score [8] | PBM binding z-score [9] | PBM binding z-score [10] |
| --- | --- | --- | --- | --- | --- | --- | --- | --- | --- | --- |
| TCGAGTAGGTTAGGGACATTCAGAATGGCGTCGA | 0.438 | -0.314 | -0.491 | -0.146 | -0.828 | 0.561 | 0.371 | 0.659 | 1.18 | 0.799 |
| GCTGCTAGGTCAACTGATGGTCAGCTTAAGCTCG | 4.41 | 3.13 | 0.215 | 2.09 | 0.173 | 3.5 | 2.44 | 2.97 | 0.312 | 2.07 |
| TCATTTAGGTAAACAGGTGAAAGTCCGTAAGTTA | 1.47 | 1.13 | 0.719 | 1.04 | 0.705 | 2.37 | 2.24 | 3.73 | 4.42 | 3.99 |
| TCATATAGGTAAATGCTAGGTGAACGTCCGATCT | 0.421 | 0.682 | 0.358 | 0.608 | -0.229 | 1.36 | 1.09 | 2.06 | 3.51 | 2.65 |
| CTCGAAAGGTCGTGCTCAGGTGAGTAAACCAAAC | 5.29 | 3.87 | 0.151 | 3.25 | 0.181 | 4.92 | 2.7 | 4.18 | 0.732 | 2.6 |
| CCGAGTAGGGTATGGGGCATTCAGGCAACGGTGA | -0.164 | -0.318 | -0.305 | 0.261 | -0.00353 | 1.14 | 2.09 | 3.6 | 1.5 | 3.18 |
| CCTACTGGGCCAAGGTCATTCATCAGTCAAAGCA | 3.63 | 3.65 | 1.71 | 3.07 | 0.00532 | 4.07 | 3.93 | 4.44 | 1.62 | 3.51 |
| ATCTCTAGGTAACCGAGTTCAGTGAATGCCGAAC | 0.422 | 0.883 | 1.08 | 0.706 | 0.377 | 1.44 | 0.672 | 1.1 | -0.103 | 0.724 |
| TCATATACGTAATACAGGTGAAAGTCGGCATCTA | 1.21 | 1.13 | 0.327 | 1.26 | 0.782 | 1.75 | 1.26 | 2.79 | 3.96 | 3.36 |
| TCTAGTAGATCAAAGGTTAAGAAAGCCGAAGCCT | 1.56 | 2.07 | 0.141 | 1.98 | -0.538 | 4.8 | 8.6 | 8.24 | 8.54 | 8.99 |
| ATATGTAGGTTATCGGGTCATTCGGTTTGCGCAT | 3.2 | 3.11 | 1.78 | 2.85 | 1.02 | 4.68 | 6.96 | 5.9 | 3.48 | 6.13 |
| TCTAGCAGGCCAGAGGGTCGCTCAAGAGGTACGG | -2.83 | -0.514 | -0.98 | -0.425 | -1.97 | 0.269 | 0.213 | 1.29 | 1.69 | 1.37 |
| GCTAGCAGGCCATTAGGGTCACTCAATGACGGGC | 1.78 | 1.35 | -0.158 | 1.47 | -0.982 | 2.54 | 1.2 | 1.3 | -0.267 | 0.446 |
| CCTACTGGGGCATCAGGTCATTGATATCAACGTT | 1.51 | 1.23 | 1.04 | 1.47 | -0.819 | 3.15 | 4.22 | 4.7 | 2.26 | 4.13 |
| CCGACTGGGGCATAAGGTTAACATAAGCCAGCCC | 0.54 | 1.08 | -0.335 | 0.945 | -1.21 | 2.22 | 2.6 | 3.42 | 1.27 | 2.84 |
| ATATGTCGGTTATCGGGTCATTCAGTTTGCGCAT | 2.49 | 2.52 | 1.64 | 2.54 | 0.586 | 3.3 | 2.53 | 2.94 | 0.785 | 2.19 |
| CGAACGAGGGCATGAATTGATAGCAAATGCCGAT | -0.0699 | -0.102 | -0.436 | -0.0113 | -0.655 | 0.924 | 0.992 | 0.623 | 0.00744 | 0.388 |
| TCTGGTAGGTCAGTTGGTCAGCTAACGAGCTGCC | 1.49 | 1.41 | 0.0494 | 1.09 | 0.418 | 2.17 | 1.6 | 2.93 | 2.4 | 2.47 |
| ACTCGGAGGACAAAGGCCAGAGCTACGCCAGTGA | -0.254 | -0.622 | -0.482 | -1.08 | -0.835 | 0.196 | 1.47 | 2.38 | 0.441 | 1.97 |

| Sequence | PBM binding z-score [1] | PBM binding z-score [2] | PBM binding z-score [3] | PBM binding z-score [4] | PBM binding z-score [5] | PBM binding z-score [6] | PBM binding z-score [7] | PBM binding z-score [8] | PBM binding z-score [9] | PBM binding z-score [10] |
| --- | --- | --- | --- | --- | --- | --- | --- | --- | --- | --- |
| CTCTAAAGGTCGGTTGAGGTGAGTATACGGATAA | 2.41 | 2.21 | 0.211 | 1.61 | 0.152 | 2.87 | 0.622 | 1.44 | 0.122 | 0.958 |
| TATACAGGGTCAAAGGCCAGGGTACGAATGTCGA | 6.87 | 6.23 | 2.51 | 4.8 | 2.5 | 6.27 | 8.53 | 7.29 | 5.77 | 6.97 |
| CGTCCAAGCTCATAGGAGGTCAGTGAAGACAGAT | 0.888 | 1.51 | 1.08 | 1.33 | -0.0875 | 1.92 | 0.491 | 0.292 | -0.158 | 0.173 |
| ATATGTAGGTTATCGGCTCATTCAGTTTGCGCAT | 0.488 | 0.867 | 0.283 | 0.755 | 1.03 | 2.6 | 4.14 | 3.87 | 1.47 | 3.4 |
| TCTTGTAGATCAATAGAGGTTCAGAAAGTGCGCT | 0.408 | 0.78 | -0.0503 | 0.293 | -0.193 | 0.663 | -0.13 | 1.35 | 2.81 | 2.47 |
| AATACTGGGTCATCGTAGGCCAGAGTACGCACAG | 3.75 | 4.06 | 1.07 | 2.04 | 0.0752 | 4.49 | 6.86 | 5.4 | 3.02 | 4.86 |
| CCGACTGGGGCAAAAGTTACCATACTCAGTACGA | -0.402 | -0.339 | -0.126 | -0.0156 | -0.764 | 2.49 | 5.28 | 6.09 | 4.45 | 6.52 |
| CGAACTATGTCATTGACAGGACAGTGAATAGTAA | -0.339 | -0.306 | -0.302 | 0.00263 | -0.414 | 0.765 | 0.677 | 0.347 | 0.272 | 0.497 |
| CAAACTAGGTCATTGACAGGACAGTGAATAGTAA | 4.7 | 3.38 | 0.946 | 2.29 | 0.688 | 4.71 | 7.82 | 6.85 | 3.97 | 6.16 |
| GCGACTGGGGCATCAGCAGGTTATCATAACTTAA | -0.342 | -0.258 | -0.199 | 0.87 | -0.615 | 1.38 | 0.968 | 0.916 | -0.378 | 0.369 |
| GGAGCGAGGGCATTCGAGTTGATAGCATGGCGAT | 0.608 | 1.24 | -0.883 | -0.106 | -1.07 | 0.542 | 0.179 | -0.159 | -0.424 | -0.195 |
| GGAACGAGGGCAAAGTTGATAGCTTCTGTCGACG | 1.24 | 0.709 | -0.752 | 0.608 | -0.484 | 3.85 | 6.78 | 6.83 | 5.74 | 7.17 |
| TAGCCTAGCTCATGGGCCAGTATACCACGCGAAC | -0.822 | -0.837 | -0.369 | -0.9 | -0.798 | -0.776 | 0.282 | -0.783 | -0.762 | -1.03 |
| CAAACTAGGTCAAGGACAGTGAATCTCCGCACGC | 3.5 | 2.6 | 0.383 | 1.84 | 0.431 | 4.98 | 7.68 | 6.71 | 4.3 | 6.04 |
| TTACCAAGTTGAGCTGAGGTCGTTGATCCAACTC | 0.614 | 0.638 | -0.367 | 0.536 | -0.873 | 1.03 | -0.512 | 0.423 | 0.243 | -0.0903 |
| AACGAAAGGTCGAGGTGAGTATAGAGAAAGGGAA | 4.3 | 3.7 | -0.0292 | 2.86 | 0.0857 | 4.71 | 3.34 | 3.82 | 1.16 | 2.59 |
| TCTCGGAGGACACGAAAGGTCAGAGCCCGACATC | 2.84 | 3.75 | 3.31 | 3 | -0.257 | 3.36 | 1.57 | 2.78 | 2.36 | 2.59 |
| GATACAGGTTCAAGGCCAGAGTACGCGTATTGAT | 1.85 | 1.7 | 0.305 | 1.41 | -0.271 | 2.72 | 1.43 | 1.64 | 0.208 | 1.19 |
